PubChem BioAssay (Tox21)
The source made the active and inactive calls. Calls follow the shape of the dose curve; as a rule, active = well fitted curve in the direction sought with a large enough effect in the repeat runs; inconclusive = weak or mixed curves; inactive = flat fitted curve, though single readings scatter.

Assay: qHTS assay to test for compound auto fluorescence at 590 nm (red) in HepG2 cells (AID 720674)
Conditions: HepG2 autofluorescence, red 540/590 nm, 1 h; series mostly up to 91.3 µM
Description: U.S. Tox21 Program National Center for Advancing Translational Sciences [NCATS] NIH Chemical Genomics Center [NCGC] U.S. Environmental Protection Agency [EPA] National Institutes of Environmental Health Sciences [NIEHS] National Toxicology Program [NTP] U.S. Food and Drug Administration [FDA] Tox21 Assay Overview: Compound auto fluorescence often interferes with screening of the compound library against various biological targets and signaling pathways. Some of these compounds may have fluorophoric properties. Such properties may interfere with the assay outputs resulting in false positives and/or negatives. To decrease such complications and ensure the compound activities are relevant in terms of biological response, the Tox21 10K compound library was screened for auto fluorescence. From the fluorophores used as reporter signals in our screening assays, the auto fluorescence equivalencies of compounds against three fluorophores have been evaluated: Triamterene, Fluorescein and Rose Bengal sodium for blue, green and red fluorescence, respectively. The fluorescence intensities were measured using Excitation/Emission wavelengths at 405/460nm, 485/535nm and 540/590nm for blue, green and red labels, respectively. This assay includes the red fluorescence data.
Tox21 Assay Protocol Summary: 2,000 HepG2 cells in 5 uL of culture medium (MEM containing 10% FBS) per well were dispensed into black wall/clear bottom 1536-well plates using a Multidrop Combi Dispenser (ThermoFisher Scientific, Waltham, MA). The assay plates were incubated overnight at 37 C to allow cell attachment to the well bottom, followed by the transfer of 23 nL compound or DMSO vehicle by a pintool work station (Kalypsys , San Diego, CA). After the assay plates were incubated for 1 hr at 37 C and 5% CO2, fluorescence intensities in the assay plates were measured by an Envision (PerkinElmer, Shelton, CT) plate reader using three labels for measuring blue, green and red fluorescence at […] 460, 535 and 590 nm respectively.

Row | SMILES | outcome
1 | CC(C)=CC1C(C(=O)OCc2cccc(Oc3ccccc3)c2)C1(C)C (stereo not given) | inactive
2 | CC(O)CN(CC(C)O)CC(C)O (stereo not given) | inactive
3 | CCCCSP(=O)(SCCCC)SCCCC | inactive
4 | O=C(O)c1nn(Cc2ccc(Cl)cc2Cl)c2ccccc12 | inactive
5 | O=C(O)CF | inactive
6 | N#CC(c1ccccc1)c1ccccc1 | inactive
7 | COC(=O)Nc1nc2ccccc2[nH]1 | inactive
8 | CCCCOCCOC(C)=O | inactive
9 | Nc1ccc2ccccc2c1 | inactive
10 | C=CC(=O)OCC(CC)(COC(=O)C=C)COC(=O)C=C | inactive
11 | CN(C)P(=O)(N(C)C)N(C)C | inactive
12 | CCCCOCC1CO1 (stereo not given) | inactive
13 | Brc1ccc(Br)cc1 | inactive
14 | C[N+](C)(C)C | inactive
15 | CCOP(=S)(OCC)OP(=S)(OCC)OCC | inactive
16 | Cc1cccc(N=Nc2ccc(N(C)C)cc2)c1 | inactive
17 | O=[N+]([O-])c1ccc(Cl)c([N+](=O)[O-])c1 | inactive
18 | CCC(=O)Nc1ccc(Cl)c(Cl)c1 | inactive
19 | CCOP(=S)(OCC)SCSC(C)(C)C | inactive
20 | Cc1ccc([N+](=O)[O-])cc1 | inactive

Row | SMILES | outcome
21 | C[N+](C)(C)CC(=O)O | inactive
22 | CCOP(=O)(O)OCC (tested in a mixture with another compound) | inactive
23 | CC1=C(C(=O)Nc2ccccc2)SCCO1 | inactive
24 | CCOP(=O)(OCC)OCC | inactive
25 | CCCCOC(=O)COC(=O)c1ccccc1C(=O)OCCCC | inactive
26 | COP(=S)(OC)Oc1ccc(Sc2ccc(OP(=S)(OC)OC)cc2)cc1 | inactive
27 | CC(C)(c1ccccc1)c1ccc(O)cc1 | inactive
28 | CCOC(=O)c1ccccc1N | inactive
29 | CC(C)Nc1nc(Cl)nc(NC(C)C)n1 | inactive
30 | [CH3][Sn]([Cl])([Cl])[Cl] | inactive
31 | Cc1cc(Cl)ccc1N=CN(C)C | inactive
32 | NC(=O)CN1CCCC1=O | inactive
33 | C=CC(Cl)CCl (stereo not given) | inactive
34 | N#Cc1nn(-c2c(Cl)cc(C(F)(F)F)cc2Cl)c(N)c1S(=O)C(F)(F)F (stereo not given) | inactive
35 | CCNc1nc(Cl)nc(NC(C)(C)C#N)n1 | inactive
36 | Oc1ccc(Cl)cc1Cc1ccccc1 | inactive
37 | CC(C)=CC1C(C(=O)OCN2C(=O)C3=C(CCCC3)C2=O)C1(C)C (stereo not given) | inactive
38 | CC(C)(c1ccc(OCC2CO2)cc1)c1ccc(OCC2CO2)cc1 (stereo not given) | inactive
39 | CCCCC(C#N)(Cn1cncn1)c1ccc(Cl)cc1 (stereo not given) | inactive
40 | CCCCCCCCCc1ccc(O)cc1 | inactive
